# Columns and labels:
# Assay in all cases: yeast three-hybrid, YBZ-1, SC-Leu-His + 0.5 mM 3-AT, 4 days
# Settings in all cases: tags: N-Gal4 AD-HA kept; label: inside an RPR1-promoter hybrid RNA with tandem MS2 sites; ssRNA
# PUM1 PUF domain R8-PFH = PUM1 PUF domain R8-PFH (Homo sapiens, UniProt Q14671 828-1176, N1122P;Y1123F;Q1126H)
# Outline: (§1)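 The interaction score is the log change in variant frequency from input to selection. Scores were computed in log2 with a pseudocount of 1 for absent variants, using Illumina sequencing of PCR-amplified repeat regions. The input came from four days on SC-Leu and the selection from four days on SC-Leu-His + 0.5 mM 3-AT. The cells were strain YBZ-1 (LexA–MS2 coat fusion, HIS3 reporter) co-expressing Pumilio-1 PUF domain libraries and matching RNA elements from a centromeric plasmid.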
# PUM1 PUF domain R8-RRH = PUM1 PUF domain R8-RRH (Homo sapiens, UniProt Q14671 828-1176, N1122R;Y1123R;Q1126H)
# PUM1 PUF domain R8-RRH, sequence (Q14671 828-1176 N1122R/Y1123R/Q1126H): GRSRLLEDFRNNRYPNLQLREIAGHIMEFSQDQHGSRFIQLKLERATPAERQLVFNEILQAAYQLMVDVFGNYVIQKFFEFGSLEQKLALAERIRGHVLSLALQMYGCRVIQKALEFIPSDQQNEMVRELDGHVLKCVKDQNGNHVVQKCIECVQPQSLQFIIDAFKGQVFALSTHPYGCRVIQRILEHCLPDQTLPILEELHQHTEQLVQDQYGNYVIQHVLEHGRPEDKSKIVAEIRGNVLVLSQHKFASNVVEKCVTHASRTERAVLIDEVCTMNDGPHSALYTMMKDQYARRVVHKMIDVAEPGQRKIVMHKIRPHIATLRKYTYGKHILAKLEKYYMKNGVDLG
# Outline: as §1
# PUM1 PUF domain R5-PMK = PUM1 PUF domain R5-PMK (Homo sapiens, UniProt Q14671 828-1176, C1007P;R1008M;Q1011K)
# PUM1 PUF domain R5-PMK, sequence (Q14671 828-1176 C1007P/R1008M/Q1011K): as the sequence (Q14671 828-1176 N1122R/Y1123R/Q1126H) above, with C180P, R181M, Q184K, R295N, R296Y, H299Q counted along it
# Outline: as §1
# PUM1 PUF domain R2-RHE = PUM1 PUF domain R2-RHE (Homo sapiens, UniProt Q14671 828-1176, N899R;Y900H;Q903E)
# PUM1 PUF domain R2-RHE, sequence (Q14671 828-1176 N899R/Y900H/Q903E): as the sequence (Q14671 828-1176 N1122R/Y1123R/Q1126H) above, with N72R, Y73H, Q76E, R295N, R296Y, H299Q counted along it
# Outline: as §1
# PUM1 PUF domain R4-VNS = PUM1 PUF domain R4-VNS (Homo sapiens, UniProt Q14671 828-1176, N971V;H972N;Q975S)
# PUM1 PUF domain R4-VNS, sequence (Q14671 828-1176 N971V/H972N/Q975S): as the sequence (Q14671 828-1176 N1122R/Y1123R/Q1126H) above, with N144V, H145N, Q148S, R295N, R296Y, H299Q counted along it
# Outline: as §1
# PUM1 PUF domain R3-GRW = PUM1 PUF domain R3-GRW (Homo sapiens, UniProt Q14671 828-1176, C935G;Q939W)
# PUM1 PUF domain R3-GRW, sequence (Q14671 828-1176 C935G/Q939W): as the sequence (Q14671 828-1176 N1122R/Y1123R/Q1126H) above, with C108G, Q112W, R295N, R296Y, H299Q counted along it
# Outline: as §1
# PUM1 PUF domain R5-RMT = PUM1 PUF domain R5-RMT (Homo sapiens, UniProt Q14671 828-1176, C1007R;R1008M;Q1011T)
# PUM1 PUF domain R5-RMT, sequence (Q14671 828-1176 C1007R/R1008M/Q1011T): as the sequence (Q14671 828-1176 N1122R/Y1123R/Q1126H) above, with C180R, R181M, Q184T, R295N, R296Y, H299Q counted along it
# Outline: as §1
# PUM1 PUF domain R5-QSR = PUM1 PUF domain R5-QSR (Homo sapiens, UniProt Q14671 828-1176, C1007Q;R1008S;Q1011R)
# PUM1 PUF domain R5-QSR, sequence (Q14671 828-1176 C1007Q/R1008S/Q1011R): as the sequence (Q14671 828-1176 N1122R/Y1123R/Q1126H) above, with C180Q, R181S, Q184R, R295N, R296Y, H299Q counted along it
# Outline: as §1
# PUM1 PUF domain R3-PYY = PUM1 PUF domain R3-PYY (Homo sapiens, UniProt Q14671 828-1176, C935P;R936Y;Q939Y)
# PUM1 PUF domain R3-PYY, sequence (Q14671 828-1176 C935P/R936Y/Q939Y): as the sequence (Q14671 828-1176 N1122R/Y1123R/Q1126H) above, with C108P, R109Y, Q112Y, R295N, R296Y, H299Q counted along it
# Outline: as §1
# PUM1 PUF domain R5-TRM = PUM1 PUF domain R5-TRM (Homo sapiens, UniProt Q14671 828-1176, C1007T;Q1011M)
# PUM1 PUF domain R5-TRM, sequence (Q14671 828-1176 C1007T/Q1011M): as the sequence (Q14671 828-1176 N1122R/Y1123R/Q1126H) above, with C180T, Q184M, R295N, R296Y, H299Q counted along it
# Outline: as §1
# PUM1 PUF domain R8-PFH, sequence (Q14671 828-1176 N1122P/Y1123F/Q1126H): as the sequence (Q14671 828-1176 N1122R/Y1123R/Q1126H) above, with R295P, R296F counted along it
sequence,measurement,setting,value
GGCUAGAACUAGUGGAUCCCCCGGCGCCCGGCGGCUCGAGCCCGGGUAAGCGUAAAUAGUCUGCAUGCCGCCGGGCGCCAUGCCUGCAGGUCGACUCUAGAAAACAUG,binding signal,PUM1 PUF domain R8-PFH,2.98 log2 enrichment (interaction score)
same,binding signal,PUM1 PUF domain R8-RRH,2.65 log2 enrichment (interaction score)
GGCUAGAACUAGUGGAUCCCCCGGCGCCCGGCGGCUCGAGCCCGGGUAAGUGUUAAUAGUCUGCAUGCCGCCGGGCGCCAUGCCUGCAGGUCGACUCUAGAAAACAUG,binding signal,PUM1 PUF domain R5-PMK,2.73 log2 enrichment (interaction score)
GGCUAGAACUAGUGGAUCCCCCGGCGCCCGGCGGCUCGAGCCCGGGUAAGUGUAAAGAGUCUGCAUGCCGCCGGGCGCCAUGCCUGCAGGUCGACUCUAGAAAACAUG,binding signal,PUM1 PUF domain R2-RHE,3.71 log2 enrichment (interaction score)
GGCUAGAACUAGUGGAUCCCCCGGCGCCCGGCGGCUCGAGCCCGGGUAAGUGUAUAUAGUCUGCAUGCCGCCGGGCGCCAUGCCUGCAGGUCGACUCUAGAAAACAUG,binding signal,PUM1 PUF domain R4-VNS,2.92 log2 enrichment (interaction score)
GGCUAGAACUAGUGGAUCCCCCGGCGCCCGGCGGCUCGAGCCCGGGUAAGUGUACAUAGUCUGCAUGCCGCCGGGCGCCAUGCCUGCAGGUCGACUCUAGAAAACAUG,binding signal,PUM1 PUF domain R4-VNS,1.91 log2 enrichment (interaction score)
GGCUAGAACUAGUGGAUCCCCCGGCGCCCGGCGGCUCGAGCCCGGGUAAGUGUAAUUAGUCUGCAUGCCGCCGGGCGCCAUGCCUGCAGGUCGACUCUAGAAAACAUG,binding signal,PUM1 PUF domain R3-GRW,0.31 log2 enrichment (interaction score)
GGCUAGAACUAGUGGAUCCCCCGGCGCCCGGCGGCUCGAGCCCGGGUAAGUGUCAAUAGUCUGCAUGCCGCCGGGCGCCAUGCCUGCAGGUCGACUCUAGAAAACAUG,binding signal,PUM1 PUF domain R5-RMT,3.58 log2 enrichment (interaction score)
same,binding signal,PUM1 PUF domain R5-QSR,4.21 log2 enrichment (interaction score)
GGCUAGAACUAGUGGAUCCCCCGGCGCCCGGCGGCUCGAGCCCGGGUAAGUGUAAAUAGUCUGCAUGCCGCCGGGCGCCAUGCCUGCAGGUCGACUCUAGAAAACAUG,binding signal,PUM1 PUF domain R8-RRH,0.67 log2 enrichment (interaction score)
same,binding signal,PUM1 PUF domain R3-PYY,6.39 log2 enrichment (interaction score)
same,binding signal,PUM1 PUF domain R3-GRW,4.33 log2 enrichment (interaction score)
same,binding signal,PUM1 PUF domain R5-QSR,1.54 log2 enrichment (interaction score)
same,binding signal,PUM1 PUF domain R5-TRM,2.74 log2 enrichment (interaction score)

# Reference: PMC8384837, “Expanding the binding specificity for RNA recognition by a PUF domain”
